Experimental data reported in PubChem BioAssay (EPA / NIEHS).
Inconclusive results are not listed. The source made the active and inactive calls. The calls were made as follows, unless noted: active = hit-call score of the fitted dose curve at least 0.9, where 1 is the maximum; inconclusive = response in the unintended direction; inactive = score below 0.9.

Tests used:
[1] = ATG_TCF_b_cat_CIS: Attagene CIS-FACTORIAL HepG2 Assay for human T-Cell-Factor with beta-catenin (TCF/b-cat) (AID 2282965; active = hit-call score of the fitted dose curve at least 0.9, where 1 is the maximum; inactive = score below 0.9); details: HepG2 TCF/beta-catenin cis-reporter transcription, actives raise or lower the signal
Outline: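 HepG2 cells transiently transfected with cis-promoter-driven multiplexed reporter units; reporter mRNA measured 24 h after dosing by RT-PCR, FAM labelling, HpaI digestion and capillary electrophoresis. Bidirectional fitting relative to DMSO baseline.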

[2] = ATG_TAL_CIS: Attagene CIS-FACTORIAL HepG2 Assay for human TAL Basal Promoter (AID 2282966; active = hit-call score of the fitted dose curve at least 0.9, where 1 is the maximum; inactive = score below 0.9;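 also: background control endpoint measuring basal TAL promoter reporter mRNA not a specific factor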); details: HepG2 Attagene cis-factorial TAL promoter reporter; actives raise or lower the signal
Outline: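 Steps: transfect HepG2 with multiple reporter transcription units; dose 24 h; isolate RNA, reverse-transcribe, PCR-amplify, label with 6-FAM, digest with HpaI; resolve by capillary electrophoresis. Bidirectional fitting against DMSO baseline.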

[3] = ATG_TGFb_CIS: Attagene CIS-FACTORIAL HepG2 Assay for human Transforming Growth Factor (TGF) (AID 2282967; active = hit-call score of the fitted dose curve at least 0.9, where 1 is the maximum; inactive = score below 0.9); details: HepG2 Attagene CIS TGFb reporter, mRNA transcription; actives raise or lower the signal
Outline: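 Readout: fluorescently labeled reporter cDNA fragments resolved by capillary electrophoresis after RT-PCR. Transfected HepG2 cells dosed for 24 h; endogenous TF activity at TGFB1-linked cis element; gain or loss fitted relative to DMSO.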

[4] = ATG_VDRE_CIS: Attagene CIS-FACTORIAL HepG2 Assay for human Vitamin D Receptor Element (VDRE) (AID 2282968; active = hit-call score of the fitted dose curve at least 0.9, where 1 is the maximum; inactive = score below 0.9); details: HepG2 VDRE cis-reporter transcription, actives raise or lower the signal
Outline: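 Cell-based multiplexed reporter format in human liver HepG2 cells, 24 h post-dose. Fluorescence from capillary electrophoresis of reporter cDNA gives the signal, with DMSO as negative control and baseline.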

[5] = target: Steroid hormone receptor ERR1 (Homo sapiens) (UniProt P11474); test: ATG_ERRa_TRANS: Attagene TRANS-FACTORIAL HepG2 Assay for human Estrogen-Related Receptor alpha (ERRa) (AID 2282971); details: HepG2 Attagene TRANS reporter, ERRa transactivation
Steroid hormone receptor ERR1 (Homo sapiens), sequence (P11474 whole entry, looked up, the tested form may be a part): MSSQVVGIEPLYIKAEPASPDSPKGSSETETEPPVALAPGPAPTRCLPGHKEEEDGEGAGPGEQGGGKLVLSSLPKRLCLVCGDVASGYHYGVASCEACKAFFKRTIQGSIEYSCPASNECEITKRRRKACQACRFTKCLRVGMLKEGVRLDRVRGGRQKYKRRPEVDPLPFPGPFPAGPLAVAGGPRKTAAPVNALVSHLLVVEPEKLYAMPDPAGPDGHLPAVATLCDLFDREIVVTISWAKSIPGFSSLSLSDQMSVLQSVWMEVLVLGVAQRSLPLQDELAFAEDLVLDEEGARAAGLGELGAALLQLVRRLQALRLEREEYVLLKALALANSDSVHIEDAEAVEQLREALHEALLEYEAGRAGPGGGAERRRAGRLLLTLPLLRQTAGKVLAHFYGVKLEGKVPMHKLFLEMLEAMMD
Outline: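 Signal gain relative to DMSO for an ERRa-Gal4 chimeric receptor, read as reporter mRNA by RT-PCR/capillary electrophoresis. Human HepG2 liver cells, transient multiplex reporter transfection, 24 h chemical exposure.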

[6] = ATG_M_19_TRANS: Attagene TRANS-FACTORIAL HepG2 Assay for M19 Transcription Factor (Internal Marker) (AID 2282974); details: HepG2 Attagene TRANS-FACTORIAL M19 internal marker reporter
Outline: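 Fluorescence of 6-FAM-labelled reporter cDNA fragments, separated by capillary electrophoresis, served as the readout. These derived from HepG2 cells carrying transfected GAL4-UAS reporter units after 24 h dosing, with DMSO as negative control.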

[7] = ATG_GAL4_TRANS: Attagene TRANS-FACTORIAL HepG2 Assay for GAL4 (Internal Marker) (AID 2282976); details: HepG2 Attagene TRANS GAL4 internal marker reporter
Outline: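 Liver HepG2 line bearing multiplexed GAL4-UAS reporter constructs; 24 h chemical treatment. Transcripts were quantified as fluorescent fragments on capillary electrophoresis after RT-PCR and HpaI cut, with activity fitted upward from DMSO.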

[8] = target: Glucocorticoid receptor (Homo sapiens) (UniProt P04150); test: ATG_GR_TRANS: Attagene TRANS-FACTORIAL HepG2 Assay for human Glucocorticoid Receptor (GR) (AID 2282978); details: HepG2 Attagene TRANS GR reporter, mRNA transcription;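 also: activators score as hits since higher reporter transcript over DMSO is fitted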
Glucocorticoid receptor (Homo sapiens), sequence (P04150 whole entry, looked up, the tested form may be a part): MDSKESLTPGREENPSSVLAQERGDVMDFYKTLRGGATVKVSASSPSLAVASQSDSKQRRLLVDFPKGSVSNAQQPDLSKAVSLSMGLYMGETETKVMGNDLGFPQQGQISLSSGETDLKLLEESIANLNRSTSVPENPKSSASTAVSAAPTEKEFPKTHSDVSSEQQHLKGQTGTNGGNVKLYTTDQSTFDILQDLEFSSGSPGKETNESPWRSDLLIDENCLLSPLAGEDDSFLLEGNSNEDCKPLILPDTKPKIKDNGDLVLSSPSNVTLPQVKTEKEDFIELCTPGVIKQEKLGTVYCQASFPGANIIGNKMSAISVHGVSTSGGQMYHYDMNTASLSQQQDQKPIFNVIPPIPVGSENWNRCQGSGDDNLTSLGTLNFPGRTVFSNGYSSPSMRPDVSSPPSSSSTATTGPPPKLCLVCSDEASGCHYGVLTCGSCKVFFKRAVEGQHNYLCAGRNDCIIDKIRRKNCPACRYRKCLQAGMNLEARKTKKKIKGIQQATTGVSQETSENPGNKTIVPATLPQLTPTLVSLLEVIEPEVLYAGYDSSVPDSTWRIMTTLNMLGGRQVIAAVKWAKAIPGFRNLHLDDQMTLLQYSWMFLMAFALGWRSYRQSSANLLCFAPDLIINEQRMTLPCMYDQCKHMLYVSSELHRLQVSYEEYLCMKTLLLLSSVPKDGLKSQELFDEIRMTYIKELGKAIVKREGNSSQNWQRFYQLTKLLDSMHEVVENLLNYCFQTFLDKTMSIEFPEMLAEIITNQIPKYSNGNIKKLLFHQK
Outline: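 Fluorescent capillary-electrophoresis quantitation of reporter mRNA is the readout, taken 24 h after dosing human HepG2 cells carrying transiently transfected GAL4-UAS reporter units activated by chimeric NR-GAL4 fusions; activity scored as induction over DMSO.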

[9] = target: Bile acid receptor (Homo sapiens) (UniProt Q96RI1); test: ATG_FXR_TRANS: Attagene TRANS-FACTORIAL HepG2 Assay for Farnesoid X Receptor (FXR) (AID 2282979); details: HepG2 Attagene TRANS FXR-GAL4 reporter transcription;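 also: hits raise reporter mRNA above DMSO so AC50 marks FXR activation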
Bile acid receptor (Homo sapiens), sequence (Q96RI1 whole entry, looked up, the tested form may be a part): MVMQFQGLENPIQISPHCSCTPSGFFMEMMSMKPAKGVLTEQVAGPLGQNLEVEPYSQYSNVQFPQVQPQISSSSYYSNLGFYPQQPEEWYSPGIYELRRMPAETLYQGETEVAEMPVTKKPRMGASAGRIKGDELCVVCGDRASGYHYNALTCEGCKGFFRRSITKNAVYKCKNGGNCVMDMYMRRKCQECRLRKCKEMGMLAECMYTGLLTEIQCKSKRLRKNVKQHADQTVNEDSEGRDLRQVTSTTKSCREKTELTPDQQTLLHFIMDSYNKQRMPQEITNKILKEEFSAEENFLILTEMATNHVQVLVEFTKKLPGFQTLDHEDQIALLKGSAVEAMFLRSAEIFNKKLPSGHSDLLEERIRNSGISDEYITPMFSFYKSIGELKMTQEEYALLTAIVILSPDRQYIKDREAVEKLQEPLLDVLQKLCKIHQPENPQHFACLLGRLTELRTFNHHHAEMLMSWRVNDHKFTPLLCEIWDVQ
Outline: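 After 24 h chemical treatment of transfected HepG2 cells, GAL4-UAS reporter transcripts driven by an exogenous FXR-GAL4 fusion were measured by RT-PCR and capillary electrophoresis. Increases over DMSO were fitted.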

[10] = target: Oxysterols receptor LXR-alpha (Homo sapiens) (UniProt Q13133); test: ATG_LXRa_TRANS: Attagene TRANS-FACTORIAL HepG2 Assay for human Liver X Receptor alpha (LXRa) (AID 2282980); details: HepG2 Attagene TRANS reporter, LXRa transactivation
Oxysterols receptor LXR-alpha (Homo sapiens), sequence (Q13133 whole entry, looked up, the tested form may be a part): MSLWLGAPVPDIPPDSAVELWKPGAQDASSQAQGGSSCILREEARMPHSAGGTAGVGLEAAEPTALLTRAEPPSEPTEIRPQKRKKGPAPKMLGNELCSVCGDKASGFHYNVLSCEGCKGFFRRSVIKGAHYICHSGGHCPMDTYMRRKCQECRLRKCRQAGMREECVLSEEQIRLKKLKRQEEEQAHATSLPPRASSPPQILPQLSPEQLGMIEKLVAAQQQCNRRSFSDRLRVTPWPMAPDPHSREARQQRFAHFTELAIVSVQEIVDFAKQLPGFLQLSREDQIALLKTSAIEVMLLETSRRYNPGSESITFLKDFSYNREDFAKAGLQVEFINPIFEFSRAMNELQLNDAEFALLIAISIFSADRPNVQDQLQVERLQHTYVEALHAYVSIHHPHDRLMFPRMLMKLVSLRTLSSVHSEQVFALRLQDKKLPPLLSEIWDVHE
Outline: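 In this multiplexed TRANS system, compounds act on HepG2 cells carrying GAL4-UAS reporter units and a receptor-GAL4 fusion for 24 h. Induced reporter RNA is amplified, fluorescently labelled and sized by capillary electrophoresis, with DMSO as baseline.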

[11] = target: Oxysterols receptor LXR-beta (Homo sapiens) (UniProt P55055); test: ATG_LXRb_TRANS: Attagene TRANS-FACTORIAL HepG2 Assay for human Liver X Receptor beta (LXRb) (AID 2282981); details: HepG2 Attagene TRANS GAL4-LXRb reporter, mRNA
Oxysterols receptor LXR-beta (Homo sapiens), sequence (P55055 whole entry, looked up, the tested form may be a part): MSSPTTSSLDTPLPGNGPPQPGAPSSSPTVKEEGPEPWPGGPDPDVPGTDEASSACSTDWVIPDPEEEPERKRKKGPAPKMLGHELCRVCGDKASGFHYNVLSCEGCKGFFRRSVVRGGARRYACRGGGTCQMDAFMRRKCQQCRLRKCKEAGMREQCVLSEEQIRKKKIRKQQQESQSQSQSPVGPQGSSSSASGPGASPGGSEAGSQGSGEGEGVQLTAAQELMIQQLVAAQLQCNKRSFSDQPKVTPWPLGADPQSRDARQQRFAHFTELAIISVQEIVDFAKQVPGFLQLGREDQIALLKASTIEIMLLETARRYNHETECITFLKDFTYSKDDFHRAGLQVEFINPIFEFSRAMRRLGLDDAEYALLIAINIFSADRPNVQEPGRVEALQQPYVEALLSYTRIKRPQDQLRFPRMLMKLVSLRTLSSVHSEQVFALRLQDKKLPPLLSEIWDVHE
Outline: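 Gain-of-signal mRNA reporter endpoint, DMSO as negative control. Transiently transfected HepG2 cells carrying the NR-Gal4 chimera and GAL4-UAS reporter units were treated 24 h; transcripts quantified by RT-PCR and capillary electrophoresis fluorescence.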

[12] = ATG_M_32_TRANS: Attagene TRANS-FACTORIAL HepG2 Assay for M32 Transcription Factor (Internal Marker) (AID 2282984); details: HepG2 Attagene TRANS M32 internal marker reporter
Outline: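 Capillary electrophoresis of 6-FAM-labelled reporter fragments gives the signal; data fitted for gain over DMSO negative control. Source: HepG2 cells bearing transient multiple reporter transcription units, 24 h exposure.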

[13] = target: Transcriptional activator Myb (Homo sapiens) (UniProt P10242); test: ATG_Myb_CIS: Attagene CIS-FACTORIAL HepG2 Assay for human Myeloblastosis (Myb) Proto-Oncogene Transcription Factor (AID 2282986; active = hit-call score of the fitted dose curve at least 0.9, where 1 is the maximum; inactive = score below 0.9); details: HepG2 Attagene CIS-FACTORIAL Myb reporter transcription; actives raise or lower the signal
Transcriptional activator Myb (Homo sapiens), sequence (P10242 whole entry, looked up): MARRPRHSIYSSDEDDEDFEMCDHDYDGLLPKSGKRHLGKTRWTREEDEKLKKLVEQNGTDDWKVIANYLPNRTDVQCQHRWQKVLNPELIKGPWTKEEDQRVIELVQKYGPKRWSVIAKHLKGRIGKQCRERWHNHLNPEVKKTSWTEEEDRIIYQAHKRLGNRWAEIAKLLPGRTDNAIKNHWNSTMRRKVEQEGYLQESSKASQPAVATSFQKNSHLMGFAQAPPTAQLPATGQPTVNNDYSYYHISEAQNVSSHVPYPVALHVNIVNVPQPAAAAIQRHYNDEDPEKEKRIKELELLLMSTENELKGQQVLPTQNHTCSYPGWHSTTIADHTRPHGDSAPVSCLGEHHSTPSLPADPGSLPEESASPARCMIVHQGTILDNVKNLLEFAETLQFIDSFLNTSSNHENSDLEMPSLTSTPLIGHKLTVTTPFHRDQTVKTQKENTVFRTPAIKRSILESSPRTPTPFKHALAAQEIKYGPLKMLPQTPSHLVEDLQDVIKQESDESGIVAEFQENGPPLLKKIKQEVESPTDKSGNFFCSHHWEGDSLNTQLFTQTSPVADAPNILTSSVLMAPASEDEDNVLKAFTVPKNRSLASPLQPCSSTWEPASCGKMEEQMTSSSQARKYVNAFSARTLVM
Outline: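 Reporter transcript levels, quantified by fluorescent RT-PCR and capillary electrophoresis, serve as the read-out. Transfected HepG2 cells carrying cis-promoter reporter units are dosed for 24 hours, and curves are fitted bidirectionally against DMSO controls.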

[14] = target: Estrogen receptor (Homo sapiens) (UniProt P03372); test: ATG_ERa_TRANS: Attagene TRANS-FACTORIAL HepG2 Assay for human Estrogen Receptor alpha (ERa) (AID 2282970); details: HepG2 Attagene TRANS ERa GAL4 reporter, mRNA
Estrogen receptor (Homo sapiens), sequence (P03372 whole entry, looked up, the tested form may be a part): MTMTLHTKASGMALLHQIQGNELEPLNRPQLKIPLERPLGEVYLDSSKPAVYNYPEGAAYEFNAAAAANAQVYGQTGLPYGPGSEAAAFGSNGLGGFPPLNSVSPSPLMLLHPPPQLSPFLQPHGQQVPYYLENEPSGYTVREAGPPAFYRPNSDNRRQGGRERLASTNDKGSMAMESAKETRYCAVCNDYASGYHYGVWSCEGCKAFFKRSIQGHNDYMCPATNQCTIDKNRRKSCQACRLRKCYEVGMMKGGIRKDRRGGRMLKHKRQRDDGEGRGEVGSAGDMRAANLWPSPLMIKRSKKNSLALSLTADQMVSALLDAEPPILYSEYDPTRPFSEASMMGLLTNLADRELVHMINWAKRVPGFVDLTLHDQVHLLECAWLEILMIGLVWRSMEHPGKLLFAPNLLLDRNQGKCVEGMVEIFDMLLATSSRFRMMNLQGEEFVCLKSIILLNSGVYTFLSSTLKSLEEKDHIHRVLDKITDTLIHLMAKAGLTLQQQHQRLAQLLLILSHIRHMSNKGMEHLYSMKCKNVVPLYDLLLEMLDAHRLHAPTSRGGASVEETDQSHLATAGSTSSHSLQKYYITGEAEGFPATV
Outline: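 Multiplexed cell-based reporter format in HepG2: chimeric ERa-Gal4 protein drives GAL4-UAS reporter transcription. Fluorescent reporter mRNA quantified by capillary electrophoresis 24 hours after dosing; endpoint fitted as signal gain against DMSO.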

[15] = target: X-box-binding protein 1 (Homo sapiens) (UniProt P17861); test: ATG_Xbp1_CIS: Attagene CIS-FACTORIAL HepG2 Assay for human X-box Binding Protein 1 (XBP1) (AID 2282972; active = hit-call score of the fitted dose curve at least 0.9, where 1 is the maximum; inactive = score below 0.9); details: HepG2 XBP1 cis-element reporter, Attagene multiplex; actives raise or lower the signal
X-box-binding protein 1 (Homo sapiens), sequence (P17861 whole entry, looked up): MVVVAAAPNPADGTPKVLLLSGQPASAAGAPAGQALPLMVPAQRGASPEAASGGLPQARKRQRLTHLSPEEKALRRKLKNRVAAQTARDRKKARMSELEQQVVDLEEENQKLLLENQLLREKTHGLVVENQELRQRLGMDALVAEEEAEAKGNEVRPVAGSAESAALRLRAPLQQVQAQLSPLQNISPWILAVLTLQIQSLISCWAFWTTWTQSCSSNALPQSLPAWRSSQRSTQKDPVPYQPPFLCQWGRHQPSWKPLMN
Outline: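 After a 24-hour chemical exposure of HepG2 cells carrying cis-regulated reporters, reporter mRNA levels are assessed. Quantification uses RT-PCR, 6-FAM labelling and capillary electrophoresis. Gain- or loss-of-signal is fitted against DMSO.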

[16] = target: Hepatocyte nuclear factor 4-alpha (Homo sapiens) (UniProt P41235); test: ATG_HNF4a_TRANS: Attagene TRANS-FACTORIAL HepG2 Assay for human Hepatocyte Nuclear Factor 4 alpha (HNF4a) (AID 2282982); details: HepG2 HNF4a transactivation reporter, mRNA readout
Hepatocyte nuclear factor 4-alpha (Homo sapiens), sequence (P41235 whole entry, looked up, the tested form may be a part): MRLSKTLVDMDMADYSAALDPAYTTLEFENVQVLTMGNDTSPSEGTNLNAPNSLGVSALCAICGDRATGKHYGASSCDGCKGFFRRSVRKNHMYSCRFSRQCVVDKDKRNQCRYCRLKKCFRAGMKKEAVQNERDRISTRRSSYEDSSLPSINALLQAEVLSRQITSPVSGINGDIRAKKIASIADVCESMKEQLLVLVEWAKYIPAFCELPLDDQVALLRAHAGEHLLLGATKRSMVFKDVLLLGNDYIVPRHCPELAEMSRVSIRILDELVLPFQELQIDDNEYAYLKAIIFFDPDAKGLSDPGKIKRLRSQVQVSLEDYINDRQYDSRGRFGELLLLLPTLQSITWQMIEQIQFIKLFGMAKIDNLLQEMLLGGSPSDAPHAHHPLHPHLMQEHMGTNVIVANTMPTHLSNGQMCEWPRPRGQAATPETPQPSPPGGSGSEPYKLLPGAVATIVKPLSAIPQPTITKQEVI
Outline: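 Gain-of-signal mRNA induction, relative to DMSO vehicle, was read after 24 h compound treatment of HepG2 cells bearing transfected GAL4-UAS reporters. Detection used RT-PCR, 6-FAM primer extension and capillary electrophoresis.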

[17] = ATG_M_06_TRANS: Attagene TRANS-FACTORIAL HepG2 Assay for M06 Transcription Factor (Internal Marker) (AID 2282983); details: HepG2 Attagene TRANS M06 internal marker reporter
Outline: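 Internal-marker background readout from a multiplexed TRANS reporter system in HepG2; 24 h dosing; mRNA induction quantified by RT-PCR plus capillary electrophoresis fluorescence; DMSO as negative control and baseline.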

[18] = target: Nuclear receptor subfamily 4 group A member 2 (Homo sapiens) (UniProt P43354); test: ATG_NURR1_TRANS: Attagene TRANS-FACTORIAL HepG2 Assay for human Nuclear Receptor Related Protein 1 (NURR1) (AID 2282985); details: HepG2 Attagene TRANS reporter, mRNA readout
Outline: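 HepG2 / transient MRTU transfection / 24 h compound exposure / RT-PCR + CE fluorescence of reporter mRNA / gain-of-signal vs DMSO.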

[19] = target: Estrogen-related receptor gamma (Homo sapiens) (UniProt P62508); test: ATG_ERRg_TRANS: Attagene TRANS-FACTORIAL HepG2 Assay for human Estrogen-Related Receptor gamma (ERRg) (AID 2282977); details: HepG2 Attagene TRANS reporter, ERRg transactivation;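 also: hits increase reporter signal over DMSO so potencies reflect activators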
Outline: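 Transient HepG2 transfectants, 24 h compound exposure, GAL4-UAS reporter mRNA by RT-PCR/6-FAM labelling/capillary electrophoresis; positive direction vs DMSO.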

Measured: outcome

CC(C)(C)C1CCC(=O)CC1
inactive: [1] | [2] | [3] | [4] | [5] | [6] | [7] | [8] | [9] | [10] | [11] | [12] | [13]

Cc1ccc([N+](=O)[O-])cc1N
inactive: [1] | [2] | [3] | [4] | [14] | [15] | [9] | [11] | [16] | [17] | [13]

CCCCOCC(C)O (configuration not stated)
inactive: [1] | [2] | [3] | [4] | [14] | [15] | [10] | [16] | [17] | [18] | [13]

CC(=O)OC1CCCCC1
inactive: [1] | [2] | [3] | [4] | [5] | [15] | [7] | [19] | [8] | [9] | [17] | [13]
